For 21 compounds, growth inhibition results are on record in PubChem BioAssay (NCI).

The nature of experiment [1]: NCI Yeast Anticancer Drug Screen. Data for the rad50 strain (AID 155).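 Also: 0% = growth of vehicle-only cultures of the same strain.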 To be noted: S. cerevisiae rad50 strain growth inhibition; at 50.0 µM; active compounds read high. In a few lines:
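Inhibition values express reduced yeast growth in compound-treated cultures relative to vehicle-treated controls.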

Experiment [2] is described as follows: NCI Yeast Anticancer Drug Screen. Data for the mec2-1 strain (AID 157). To be noted: S. cerevisiae mec2-1 strain, at 50.0 µM, active compounds read high. In a few lines: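 Vehicle-treated cultures served as reference for growth inhibition of compound-exposed mec2-1 yeast.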
The nature of experiment [3]: NCI Yeast Anticancer Drug Screen. Data for the sgs1 mgt1 strain (AID 161).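 Also: 0% = growth of cultures given vehicle only.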 Conditions: S. cerevisiae sgs1 mgt1 strain, at 50.0 µM, active compounds read high. In outline: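 Read-out: growth inhibition vs vehicle controls. Cells: mutant yeast strain deficient in DNA damage repair.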
Experiment [4] is described as follows: NCI Yeast Anticancer Drug Screen. Data for the cln2 rad14 strain (AID 165).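 Also: 0% = growth equal to vehicle treated cultures.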 Conditions: S. cerevisiae cln2 rad14 strain, at 50.0 µM, active compounds read high. In outline:
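Each compound was tested on cln2 rad14 yeast. Inhibition of growth was calculated against vehicle-exposed controls.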

The nature of experiment [5]: NCI Yeast Anticancer Drug Screen. Data for the bub3 strain (AID 167). To be noted: S. cerevisiae bub3 mutant strain, at 50.0 µM, active compounds read high. In a few lines: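 Steps: expose the mutant yeast strain to compound; grow alongside vehicle-treated cultures; measure growth; express inhibition against the vehicle cultures.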
The nature of experiment [6]: NCI Yeast Anticancer Drug Screen. Data for the mlh1 rad18 strain (AID 175). Conditions: S. cerevisiae mlh1 rad18 strain growth inhibition; at 50.0 µM; active compounds read high. In outline:
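Vehicle-treated cultures served as the reference for growth inhibition in a yeast strain carrying DNA damage repair alterations exposed to each compound.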

Compounds without any hit were thinned out: in the full panel of roughly 79,000, 15% have a hit. Values without a mark were called inactive. The source made the active and inactive calls. Rule as the data show it: active = growth inhibition above about 70%; inactive = the rest.

For `COc1ccc(C(=O)O)cc1[N+](=O)[O-]` (tested in a mixture with another compound), the growth inhibition in experiment [1] was 9.25%; in experiment [2] it was 4.45%; in experiment [3] it was 5.55%; in experiment [4], 7.4%; in experiment [5], 11.4%; in experiment [6] it was 15.1%.
As to `O=C(c1cc(N(CCCl)CCCl)c([N+](=O)[O-])cc1[N+](=O)[O-])N1CCOCC1`, the growth inhibition is -1.6% in experiment [1]; -3.55% in experiment [2]; 13.2% in experiment [3]; 3.55% in experiment [4]; 19.3% in experiment [5]; -3.75% in experiment [6].
On to `O=C(CBr)OCCOC(=O)CBr`, for which the growth inhibition in experiment [1] was 0.55%; in experiment [2] it was 18.4%; in experiment [3], -8.5%; in experiment [4] it was 14.4%; in experiment [5] it was 28.5%; in experiment [6] it was -3.95%.
`COc1ccc2[se]c(C)nc2c1`: the growth inhibition was -26.2% in experiment [1]; -35.1% in experiment [2]; 5.3% in experiment [3]; -2.6% in experiment [4]; -17.3% in experiment [5]; -18.6% in experiment [6].
As for `OC(CN1CC1)C(O)CN1CC1` (stereo unspecified), the growth inhibition in experiment [1] is -16.4%; in experiment [2] it was -26.2%; in experiment [3] it was -34%; in experiment [4] it was 8.15%; in experiment [5], -44.8%; in experiment [6], -14.2%.
Consider `Cc1ccc2cc3c(ccc4ccccc43)c3c2c1CC3`, for which the growth inhibition was -9.05% in experiment [1]; -23.9% in experiment [2]; -2.75% in experiment [3]; -3.4% in experiment [4]; 13.3% in experiment [5]; 1.85% in experiment [6].
As to `CCC[As](=O)(O)Cc1ccccc1C`, the growth inhibition in experiment [1] was 4.3%; in experiment [2] it was -5.4%; in experiment [3], 7.8%; in experiment [4] it was -1.3%; in experiment [5] it was 18%; in experiment [6] it was 22.1%.
Take `N#CS.[Co+3].[NH-]CC[NH-].[NH-]CC[NH-].[NH-]CC[SH2+]`: the growth inhibition is 12.2% in experiment [1]; 43% in experiment [2]; 13.2% in experiment [3]; 3.2% in experiment [4]; 35.6% in experiment [5]; 9.65% in experiment [6].
With `Cc1ncc(CNC(=O)N(CCCl)N=O)c(N)n1`, the growth inhibition in experiment [1] is 0.45%; in experiment [2] it was -6.8%; in experiment [3], 6.3%; in experiment [4], -10.2%; in experiment [5], -4.2%; in experiment [6], 32.1%.
On to `CN1C(=O)C[N+]([O-])=C(c2ccccc2)c2cc(Cl)ccc21`, for which the growth inhibition was 2.45% in experiment [1]; 0.9% in experiment [2]; -10.1% in experiment [3]; 18.6% in experiment [4]; -5.15% in experiment [5]; -13.7% in experiment [6].
With `CCc1ccc([N+](=O)[O-])cc1`, the growth inhibition in experiment [1] is -9.25%; in experiment [2], -12%; in experiment [3], -19.7%; in experiment [4], -29.4%; in experiment [5], 1.35%; in experiment [6] it was 10.5%.
Turning to `C[CH2][Sn]([I])([CH2]C)[CH2]C`, the growth inhibition is 96% (active) in experiment [1]; 98% (active) in experiment [2]; 97.1% (active) in experiment [3]; 98.3% (active) in experiment [4]; 98.1% (active) in experiment [5]; 98.5% (active) in experiment [6].
For the compound `Nc1nnnn1CCO`, the growth inhibition in experiment [1] was -4.7%; in experiment [2], -13%; in experiment [3] it was -17%; in experiment [4], 6.4%; in experiment [5], -13.1%; in experiment [6] it was -13.1%.
`CCOP(=O)(OCC)/C(C#N)=C/c1nccn1C`: the growth inhibition in experiment [1] is -15.2%; in experiment [2], 0.15%; in experiment [3] it was -13.7%; in experiment [4], 34.3%; in experiment [5], 24.1%; in experiment [6] it was -34.4%.
For the compound `CCCCCCCCCCCCCCCC(=O)OCC(C[As](=O)(O)O)OC(=O)CCCCCCCCCCCCCCC` (stereo unspecified), the growth inhibition in experiment [1] was 26.1%; in experiment [2], 5.9%; in experiment [3], -15.1%; in experiment [4] it was 9.5%; in experiment [5] it was -0.15%; in experiment [6], 13.5%.
As to `CO[C@H](C)[C@](O)(C(=O)OCC1=CC[N+]2([O-])CC[C@H](O)[C@@H]12)C(C)C` (stereo partly specified), the growth inhibition was 1.75% in experiment [1]; -20.2% in experiment [2]; 2.35% in experiment [3]; 7.25% in experiment [4]; -8.95% in experiment [5]; -10.2% in experiment [6].
Regarding `CN(C)CCCN1CCCCC1`, the growth inhibition in experiment [1] was 8.7%; in experiment [2], -0.65%; in experiment [3] it was -4.45%; in experiment [4], 3.8%; in experiment [5], 7.05%; in experiment [6], -8%.
Consider `CCNC1=C(N2CC2)C(=O)C(NCC)=C(N2CC2)C1=O`, for which the growth inhibition in experiment [1] was 30.5%; in experiment [2], 15.7%; in experiment [3], 29.4%; in experiment [4], 8.1%; in experiment [5] it was 13.3%; in experiment [6], 18.7%.
In the case of `PCc1ccccc1.[Cl][Hg][Cl]`, the growth inhibition in experiment [1] was -34.7%; in experiment [2] it was 12.7%; in experiment [3] it was 14.2%; in experiment [4], -59.4%; in experiment [5], -6%; in experiment [6], 12.6%.
For the compound `COC(=O)c1cncn1C(C)c1cccc2ccccc12` (stereo unspecified), the growth inhibition is 90.7% (active) in experiment [1]; 91% (active) in experiment [2]; 79.2% (active) in experiment [3]; 59% in experiment [4]; 88.2% (active) in experiment [5]; 89.3% (active) in experiment [6].
Regarding `O=C1NC2NC3NC(=O)NC3NC2N1` (stereo unspecified), the growth inhibition in experiment [1] was 3.6%; in experiment [2], 1.85%; in experiment [3], 0.2%; in experiment [4], -5.25%; in experiment [5], 10.2%; in experiment [6], -24.4%.
